Results as given in the supplement of paper PMC12632987.
In all, about 1,800 sequences were measured (“median log2 fold change of GCK-ALFA target abundance (FLAG IP / Myc IP barcode read proportion)”: median about 0.14, lowest 2% from about -0.84 on). Many of the other results were omitted from the sample, so the lowest values are more common in it than they were.

T1: TRAF2, Q12933
T1 chain: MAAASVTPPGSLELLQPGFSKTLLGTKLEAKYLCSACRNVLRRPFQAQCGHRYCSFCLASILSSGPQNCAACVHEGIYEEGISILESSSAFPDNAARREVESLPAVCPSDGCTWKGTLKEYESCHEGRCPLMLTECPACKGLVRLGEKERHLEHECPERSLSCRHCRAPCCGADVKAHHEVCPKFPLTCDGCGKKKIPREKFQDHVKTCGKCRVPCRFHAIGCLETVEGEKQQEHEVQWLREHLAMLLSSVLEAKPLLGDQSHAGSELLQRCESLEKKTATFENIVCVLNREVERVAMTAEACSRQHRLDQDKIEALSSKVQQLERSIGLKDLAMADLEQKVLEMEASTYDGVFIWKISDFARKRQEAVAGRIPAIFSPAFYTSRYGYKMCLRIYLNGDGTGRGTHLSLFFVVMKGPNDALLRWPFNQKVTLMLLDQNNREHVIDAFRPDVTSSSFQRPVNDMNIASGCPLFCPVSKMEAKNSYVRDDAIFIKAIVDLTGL

B1: traf2_out_6_156_2410 (protein)
chain: MVDAIFKEALEKIEKEIKKLSEASEEKKIKYISNIAGTVYRALQQLRDAGASLAEIEAFAKKLKAEIEKKLKEAGLPEDTINLVLSSINAVFDVAIADAK
B2: traf2_out_13_95_1152 (protein)
chain: SKELAEKINQIADDMLDQVEAKLQALLEKMKAAGKGVEEVQKALDLARYRSVNEAIALLEELSKKYPEFKELFDATIKEIKAIIREAGRKVAELIKEEEA
B3: traf2_out_11_131_656 (protein)
chain: MDAVAMAESAAERVDERLEIAKTLSPEERLRLARQSLDSLEALAEYLKEHVKEMSKEDVEKAAKILRESAEKILEFSPEVEEEAKEVEEAIKKLLEAAKA
B4: traf2_out_20_38_2032 (protein)
chain: SEEEEEERRLEEAIEVANEAYDRYTARFEEWQAAGKTVEEIAEETKKEVKELLEKAGLEEEAKILIEDIDLALSSPDAVRLLVRILARAEALVWQKEKEK
B5: traf2_out_19_16_1989 (protein)
chain: SKEEAEKLKKEMNKYLDEALELAKEAVENLDELSREELMDKLVEISELMRKAKELLQKYLELNKDDEEERKKVTEEFDKKYDEIMKLMTIIVKKIEELLK
B6: traf2_out_11_155_670 (protein)
chain: SEKQKLNNELVNELTEIADELKEKVEKILKEAAAAHPEHAEELAAVIASGKTLSGRSFARLAAQKFRELGLEEEAKKVEELLEEAQKKMNEVVKKYEEKL
B7: traf2_out_3_89_2310 (protein)
chain: GAERERTIEEMRREMERYIRGFRKSAERVAKEMLEDGMSLETLRGVLEAAKSALLEVLRERMRERGLSEEEIEELLEEAGRELDKVVEEVVAEAEERRKA
B8: traf2_out_17_162_1600 (protein)
chain: SELEKFKEKIEKELEELEKERKELEKKLKEIDSLSKEELTDLLVEASEKRRKALELLEKLEENKEKLDKEFYEKYKKRAEEIAEEFQRIANEIMKKLEEK
B9: traf2_out_20_38_2010 (protein)
chain: SEEEKEKEKLEKLVEVANEAYDKYSAEFEKWKAEGKTVEEIAEEVKKRVKEKLSAAGLEEEAKILIEDIDLALSSPNAWRLLVRTLARADALVKQKELNK
B10: traf2_out_17_162_1551 (protein)
chain: SALEEELERLEEELRRLEEELERLKKELENLEKKSKEELTDLLVEASEARRRARELAERLRELEPLIGEERAGELRERAEEIAEELQRIANKIYKELEKK
B11: traf2_out_20_38_2037 (protein)
chain: SEEEEEEKKLQEVIDVANEALDKYEKKIAEWKAEGKTVEEIAEAAKEEVRRLLEEVGLEEEAEILVEDIDRALSSPDAERLIARILARAVALVKQKELNK
B12: traf2_out_11_169_882 (protein)
chain: EEKEKNRKFNDFALELNDKAKKELLAFAEELAKKLGLDVAEVKAIFEANKNSSLSALAAALIEYFRSKGHEDAAAAVLAKYEELQEKINKEGTKKLKELE
B13: traf2_out_17_178_1712 (protein)
chain: SKEEARKEISAATDEMIDLAEAAATRLLEIARKEGSLSPEELAELERARRLGSARTTLALMERAIPKSKSAEEVQAILDEFRKRYAELSKKIAEALEKYE
B14: traf2_out_20_38_2005 (protein)
chain: SEEEEEERRLKIIIEAANEELDRWEKEIEELKAEGKTVEEIAERAKEEVRRLLTAAGLEEEAEELIAEIDLVLDSPDALDAIARILARAKALVVQKELNK
B15: traf2_out_20_3_2071 (protein)
chain: KELEEEAERELERALELLKRAAELADEETAKRLEELIKRLKASRELSVDDRLVVVSEVRREVLELAEEAKAAGKEELAKELEEAAEALNRAAQLLYDILQ
B16: traf2_out_13_95_1038 (protein)
chain: SKELAEKIMEIADEMEERSLALLEAAKEELADDPEAVAVLTEAKRLAETKGISEALHLLREASAANPEHAARFDALIEELEAIRREAGRKVAKLIKEEEE
B17: traf2_out_15_48_1367 (protein)
chain: DAAAYRAAMNAAADRIIATKDEVKKEVKELAKVASPEVKKKLNEVAKLIEAGAGSQEIIAALKEAAKVASPELKAKLEELAERLRAARREASAIAAAMAK
B18: traf2_out_13_95_1077 (protein)
chain: SKETNEKIMEIADEMLDKVNEVLEELAEKVKDDPEMKAKVEEALHLATHRGINEAIHLLKKLAEENEEYKELLEEAIKKLEEIKEKAGKEVAKLLKEEEE
B19: traf2_out_13_95_1157 (protein)
chain: SAELAKKIMEIADEMLDRSLAVLDALLAKAKAAGKLEAEVAEARHLAETRSINEAIAKLRELAKAHPEFKAELDAAIAELEALRREAGRKVAELIKEEEE
B20: traf2_out_17_162_1548 (protein)
chain: GELEERLKELEEELEELERRAEELESLLPELPKLSKEELTDLLVEASEARRRARRLAEEIEKLKEEIGEERAEELRERAEEIAERLQRIANAIYKELEKK
B21: traf2_out_17_162_1532 (protein)
chain: SELEERLRELEEELRELEKRLEELEKELENLENMSKEELSDLLVEASEARRRALELAEELRELRSEIGEERAEELIRRAEEIAERLQRIANKIYEELEKK
B22: traf2_out_17_162_1490 (protein)
chain: EELEERLRELERRLEELERRLKELEEKLKNIDKLSKEELTDLLVEASEAKREARRLAEELRELRERTGREELEELIRRAEEIAERLQRIANIIYKELEKK
B23: traf2_out_18_3_1898 (protein)
chain: SEEKLKEISEKIDEIIDEVTAKAREVLDWLEKNKPEVKERIAALRADLEAGAGPFGILRELARLAKEAGEEEKAKEIEEFLKEKSKELQELVDEYLELRA
B24: traf2_out_13_95_1133 (protein)
chain: SAETAKKIMEIADKMLDEVEKILEELLKIFEKKGIGVEEIKEALYLARHQSINEAIAKLEELSKKYPEFKEELDKAIEEIKALREKAGKEVAEILKKEKE
B25: traf2_out_1_27_1000 (protein)
chain: STEEERELLRRANREIGRASPEEQVEIIKRTLREALERGIDSPEHIAVVLILMLGDEETRERAIEAAREVLREAGISEEAIERMERRVRSGWERLDRLLA
B26: traf2_out_11_169_815 (protein)
chain: EEAEKNRKINDFALELNDEAKKKLLEHAKKLAKEAGLDVEEVEKIFEENKNKSLSAVAAALIKYFRSKGKEEEAEAVLKKYEELKEEINKKVTEKIKELE
B27: traf2_out_13_95_1055 (protein)
chain: SAETAAKINEIADEALERALALLRAAQEEVADDPAASAVLAEALRLAETRGISEAIHLLREAQAADPAHAERFAALIEELEAIRREAGRRVAEVLKEEKE
B28: traf2_out_18_64_1955 (protein)
chain: SELDEEIDRLVDEMDERRRLRLALARALQARAAADPAWQPLLDYFHAHVNDIGAAGARRMLALLAAGAPPAELRAVMEEDLGEGRELQRRLAELLEKREK
B29: traf2_out_18_117_1787 (protein)
chain: MEREEIIERLKEIAEETGRAASELGKLVLEKWEELTPEEKSEAFDVLADLSEVRREAQLLIIEIEEKNLPIEEAKKRLEELEKRAEEALKRAEEKIKRIK
B30: traf2_out_17_178_1705 (protein)
chain: SKEEARKKISEATDKMIDLAQEAAERLLEIAEREGSLSPEELAELRRARRLGSARTTLALMRRAIPRSRSAEEVRRLVEEFEKEYRELSKIIAEELKKYE
B31: traf2_out_13_95_1155 (protein)
chain: SKELAEKIMEIADRMLDEALAVLDELLAAAKAAGKLEEEVARARHLAEHHSINEAIALLRELAKAHPEFKEELDAAIARLEALRREAGREVAELIKKEKE
B32: traf2_out_13_95_1102 (protein)
chain: SRELAEEIMKIADEMIDKANEILEELLKIAKEKGVAEEEVKEALYLAEHRSIREAIHKLKELAKEYPELKEEFEEAIEKLEKLIEEAGKKVAELIKEEKE
B33: traf2_out_6_166_2459 (protein)
chain: ESETLKEIREIIKELSKYSTEIIVKAFDEVAKKVDEESARILRQLKSAVEQAEKLGLDVETALTATVLGLITLGVPEETLLKLLKEVLKEAKKIAEEKEK
B34: traf2_out_13_95_1054 (protein)
chain: SAETAEKINEIADEALEEALALLEEARAEVADDPEASAVLDEALRLAETKGISEAIHLLEEARAADPAHAERFAALIERLRAIRREAGRKVAEVLKEAEE
B35: traf2_out_14_166_1277 (protein)
chain: MTPEEIERIRKIVDELEPLTDAAVARARAILDKVRDKLSPEDLARVEALLALAARNIGSSAINALREIAKIYKKAGLDEAAAAMQALADELEEKLKKLNK
B36: traf2_out_6_156_2405 (protein)
chain: MLEEIEEETLKEIEELIKELAAASEEKKIAYISKIAGTFYRGLQRARAAGASVEELEAFGKRVLEKTKELLDEEGLPQDVKDLILSSLNAVFDVALAEAR

Target: T1, TRAF2, Q12933
Assay: median log2 fold change of GCK-ALFA target abundance (FLAG IP / Myc IP barcode read proportion) (log2 ratio); each designed protein is fused to an ALFA-tag nanobody in HEK293 cells to bring the named protein to FLAG-tagged glucokinase (GCK); Myc marks an untargeted standard; higher = target protein stabilised (more abundant)
Settings: target protein: 3xFLAG-MCP-GCK-ALFA reporter; HEK293 landing pad (RPLP)
How it was run: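 The readout is target abundance, the per-binder median log2 ratio of FLAG to Myc barcode read proportions. It came from HEK293 landing-pad cells carrying a recombined ALFA-nanobody-fused binder library, induced with 2 μg mL^−1 doxycycline and transfected with a plasmid for a FLAG-tagged target and a Myc-tagged standard. After 48 h, lysates were immunoprecipitated with anti-FLAG and anti-Myc, and circular RNA barcodes were reverse transcribed, amplified and sequenced. Each barcode needed a proportion of at least 10^−7 in both replicates and each binder at least 3 barcodes per replicate, a pseudocount of 10^−6 was added, and the replicates were pooled.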

Binder	median log2 fold change
B1	0.298
B2	-0.574
B3	0.344
B4	-1.23
B5	0.137
B6	0.263
B7	-1.13
B8	0.0488
B9	-1.49
B10	0.0543
B11	-1.45
B12	0.444
B13	0.217
B14	-1.09
B15	0.112
B16	-0.177
B17	-0.184
B18	-0.0213

Binder	median log2 fold change
B19	-0.558
B20	0.22
B21	0.0409
B22	-1.17
B23	-0.192
B24	-0.0113
B25	0.155
B26	0.235
B27	0.257
B28	0.163
B29	0.101
B30	-0.521
B31	-0.372
B32	-0.486
B33	0.077
B34	0.213
B35	0.354
B36	0.151
